# Inconclusive results are not listed. Calls of active or inactive are those of the source. How the source made its calls, unless noted: active means hit-call score of the fitted dose curve at least 0.9, where 1 is the maximum; inactive means score below 0.9.
# Key:
# [1] = biological target: CCAAT/enhancer-binding protein beta (Homo sapiens) (UniProt P17676); experiment: ATG_C_EBP_CIS: Attagene CIS-FACTORIAL HepG2 Assay for human CCAAT/Enhancer Binding Protein (C/EBP) beta (AID 2282927); details: HepG2 Attagene cis-factorial transcription factor reporter; actives raise or lower the signal
# CCAAT/enhancer-binding protein beta (Homo sapiens), sequence (P17676 whole entry, looked up): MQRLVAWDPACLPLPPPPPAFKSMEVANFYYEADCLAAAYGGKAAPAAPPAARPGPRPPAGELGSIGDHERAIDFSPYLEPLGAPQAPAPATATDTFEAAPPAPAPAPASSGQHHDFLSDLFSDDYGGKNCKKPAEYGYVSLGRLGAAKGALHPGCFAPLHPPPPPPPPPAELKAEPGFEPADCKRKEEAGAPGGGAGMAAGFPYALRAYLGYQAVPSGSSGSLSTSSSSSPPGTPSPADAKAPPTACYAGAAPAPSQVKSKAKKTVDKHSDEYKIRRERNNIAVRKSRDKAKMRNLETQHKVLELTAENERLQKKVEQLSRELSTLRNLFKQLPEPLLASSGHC
# Procedure, shortened: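 Changes in reporter mRNA, rather than exogenous chimeric receptor activity, reflect native C/EBP signalling in transfected HepG2 cells dosed for 24 h; transcripts are detected by RT-PCR and capillary electrophoresis.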
# [2] = biological target: Transcription factor E2F1 (Homo sapiens) (UniProt Q01094); experiment: ATG_E2F_CIS: Attagene CIS-FACTORIAL HepG2 Assay for human E2F Transcription Factor 1 (AID 2282935); details: HepG2 Attagene cis-reporter, E2F reporter RNA transcripts; actives raise or lower the signal
# Transcription factor E2F1 (Homo sapiens), sequence (Q01094 whole entry, looked up): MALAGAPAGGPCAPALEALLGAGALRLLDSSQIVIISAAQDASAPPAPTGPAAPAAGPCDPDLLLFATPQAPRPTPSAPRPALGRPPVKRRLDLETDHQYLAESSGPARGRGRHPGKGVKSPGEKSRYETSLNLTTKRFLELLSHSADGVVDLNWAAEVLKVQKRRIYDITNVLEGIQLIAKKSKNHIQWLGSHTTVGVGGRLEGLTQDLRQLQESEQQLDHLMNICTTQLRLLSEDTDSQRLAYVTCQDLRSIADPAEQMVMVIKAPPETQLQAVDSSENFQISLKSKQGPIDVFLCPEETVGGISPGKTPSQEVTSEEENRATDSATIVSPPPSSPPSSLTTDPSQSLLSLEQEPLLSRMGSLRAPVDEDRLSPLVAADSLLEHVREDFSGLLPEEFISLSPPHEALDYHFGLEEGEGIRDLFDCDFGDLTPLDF
# Procedure, shortened: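 Fluorescent RT-PCR products, digested with HpaI for 2 h at 37 C, are separated by capillary electrophoresis. Source RNA comes from transfected HepG2 cultures treated for 24 h.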
# [3] = ATG_GATA_CIS: Attagene CIS-FACTORIAL HepG2 Assay for human GATA Binding Protein (AID 2282944); details: HepG2 GATA cis-element reporter, Attagene multiplex mRNA; actives raise or lower the signal
# Procedure, shortened: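 Transient MRTU transfection, HepG2, 24 h compound exposure. Total RNA → oligo(dT) RT → PCR → 6-FAM primer extension → HpaI cut → CE. Bidirectional fit vs DMSO.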
# [4] = biological target: Hepatocyte nuclear factor 6 (Homo sapiens) (UniProt Q9UBC0); experiment: ATG_HNF6_CIS: Attagene CIS-FACTORIAL HepG2 Assay for human Hepatocyte Nuclear Factor 6 (HNF6) (AID 2282952); details: HepG2 Attagene cis-factorial HNF6 reporter transcription; actives raise or lower the signal
# Hepatocyte nuclear factor 6 (Homo sapiens), sequence (Q9UBC0 whole entry, looked up, the tested form may be a part): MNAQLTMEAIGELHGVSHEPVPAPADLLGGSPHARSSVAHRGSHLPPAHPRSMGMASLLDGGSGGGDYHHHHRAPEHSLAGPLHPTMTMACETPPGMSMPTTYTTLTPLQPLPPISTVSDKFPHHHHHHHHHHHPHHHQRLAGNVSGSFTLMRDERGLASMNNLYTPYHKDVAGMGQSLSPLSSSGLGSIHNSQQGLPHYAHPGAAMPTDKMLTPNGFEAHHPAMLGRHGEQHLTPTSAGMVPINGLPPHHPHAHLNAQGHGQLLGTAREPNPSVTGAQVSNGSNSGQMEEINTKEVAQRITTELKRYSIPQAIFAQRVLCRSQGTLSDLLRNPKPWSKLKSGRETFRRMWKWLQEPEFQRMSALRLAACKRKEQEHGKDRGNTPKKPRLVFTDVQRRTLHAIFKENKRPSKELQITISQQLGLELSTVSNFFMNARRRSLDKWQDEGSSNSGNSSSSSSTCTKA
# Procedure, shortened: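 Readout: fluorescent reporter-transcript fragments resolved by capillary electrophoresis after RT-PCR, reflecting endogenous factor activity in transfected HepG2. Exposure 24 h. Gain or loss of signal fitted bidirectionally against DMSO.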
# [5] = biological target: Heat shock factor protein 1 (Homo sapiens) (UniProt Q00613); experiment: ATG_HSE_CIS: Attagene CIS-FACTORIAL HepG2 Assay for human Heat Shock Transcription Factor 1 (HSE) (AID 2282953); details: HepG2 HSE cis-reporter, Attagene RNA transcription; actives raise or lower the signal
# Procedure, shortened: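 HepG2, transient MRTU transfection, cis-promoter reporters (endogenous TF activity). 24 h compound. RNA → oligo(dT) RT → PCR → 6-FAM primer extension → HpaI cut → CE. Bidirectional fit vs DMSO.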
# [6] = ATG_VDRE_CIS: Attagene CIS-FACTORIAL HepG2 Assay for human Vitamin D Receptor Element (VDRE) (AID 2282968); details: HepG2 VDRE cis-reporter transcription, actives raise or lower the signal
# Procedure, shortened: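 Measures endogenous factor activity through cis-element-driven reporter transcripts in transiently transfected HepG2. Cells are treated 24 h; reporter mRNA is quantified by RT-PCR and capillary electrophoresis; fitting is bidirectional.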
# [7] = biological target: X-box-binding protein 1 (Homo sapiens) (UniProt P17861); experiment: ATG_Xbp1_CIS: Attagene CIS-FACTORIAL HepG2 Assay for human X-box Binding Protein 1 (XBP1) (AID 2282972); details: HepG2 XBP1 cis-element reporter, Attagene multiplex; actives raise or lower the signal
# X-box-binding protein 1 (Homo sapiens), sequence (P17861 whole entry, looked up): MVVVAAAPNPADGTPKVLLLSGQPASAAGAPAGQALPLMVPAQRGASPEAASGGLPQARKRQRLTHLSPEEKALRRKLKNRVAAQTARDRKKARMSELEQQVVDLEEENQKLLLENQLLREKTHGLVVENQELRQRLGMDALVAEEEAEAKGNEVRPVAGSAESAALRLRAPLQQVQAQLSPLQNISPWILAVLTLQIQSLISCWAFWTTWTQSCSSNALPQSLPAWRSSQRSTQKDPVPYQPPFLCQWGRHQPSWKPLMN
# Procedure, shortened: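 Reporter transcripts were quantified by RT-PCR with fluorescent primer extension and capillary electrophoresis after 24 h chemical exposure. Cells: transiently transfected HepG2 carrying cis-regulated reporter constructs; data fitted bidirectionally relative to DMSO.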
# [8] = ATG_M_06_TRANS: Attagene TRANS-FACTORIAL HepG2 Assay for M06 Transcription Factor (Internal Marker) (AID 2282983; active means hit-call score of the fitted dose curve at least 0.9, where 1 is the maximum); details: HepG2 Attagene TRANS M06 internal marker reporter
# Procedure, shortened: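 Read-out: fluorescent reporter cDNA fragments resolved by capillary electrophoresis after RT-PCR and HpaI cut. Source cells were HepG2 carrying transfected multi-reporter GAL4 constructs, dosed 24 h. Increase over DMSO control analysed.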
# [9] = ATG_NFI_CIS: Attagene CIS-FACTORIAL HepG2 Assay for human Nuclear Factor I (NFI) (AID 2282989); details: HepG2 cis-regulatory reporter, NFI response element transcription; actives raise or lower the signal
# Procedure, shortened: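 Transient MRTU transfection of HepG2 → 24 h chemical dosing → total RNA, oligo(dT) RT → PCR, 6-FAM primer extension, HpaI cut → capillary electrophoresis. Endpoint fitted bidirectionally relative to DMSO.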
# [10] = biological target: Myc proto-oncogene protein (Homo sapiens) (UniProt P01106); experiment: ATG_Myc_CIS: Attagene CIS-FACTORIAL HepG2 Assay for human Myelocytomatosis (Myc) Proto-Oncogene Transcription Factor (AID 2282990); details: HepG2, Attagene cis-reporter transcription factor activity; actives raise or lower the signal
# Myc proto-oncogene protein (Homo sapiens), sequence (P01106 whole entry, looked up): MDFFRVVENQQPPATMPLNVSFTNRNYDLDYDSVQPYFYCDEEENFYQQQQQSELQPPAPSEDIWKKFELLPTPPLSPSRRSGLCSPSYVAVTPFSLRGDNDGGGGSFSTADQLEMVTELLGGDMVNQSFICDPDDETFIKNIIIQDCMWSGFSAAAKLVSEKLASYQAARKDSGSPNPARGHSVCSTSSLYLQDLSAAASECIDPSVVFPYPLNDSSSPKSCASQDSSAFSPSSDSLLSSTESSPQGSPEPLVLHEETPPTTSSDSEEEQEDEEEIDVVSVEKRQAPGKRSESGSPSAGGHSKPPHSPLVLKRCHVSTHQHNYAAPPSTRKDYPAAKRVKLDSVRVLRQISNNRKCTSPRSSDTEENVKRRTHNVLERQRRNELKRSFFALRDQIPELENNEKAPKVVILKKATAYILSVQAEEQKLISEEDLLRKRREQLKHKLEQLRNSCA
# Procedure, shortened: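 Cells of the HepG2 human liver line bear multiple cis-driven reporter transcription units. Reporter mRNA after 24 h exposure is reverse-transcribed, amplified, labelled and resolved by capillary electrophoresis, with gain- or loss-of-signal fitting relative to DMSO.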
# [11] = ATG_NRF2_ARE_CIS: Attagene CIS-FACTORIAL HepG2 Assay for human Nuclear Factor Erythroid 2 Related Factor 2 (NFR2) response to Antioxidant Response Elements (ARE) (AID 2282992); details: HepG2 Attagene ARE/NRF2 reporter, transcription factor activity; actives raise or lower the signal
# Procedure, shortened: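 Endogenous transcription factor activity read out as reporter transcript levels (RT-PCR plus capillary electrophoresis, fluorescence) in transiently transfected HepG2 cells. Measured at 24 h after dosing; gain or loss of signal fitted versus DMSO.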
# [12] = biological target: Cellular tumor antigen p53 (Homo sapiens) (UniProt P04637); experiment: ATG_p53_CIS: Attagene CIS-FACTORIAL HepG2 Assay for human p53 Transcription Factor (AID 2282994); details: HepG2 p53 cis-element reporter, Attagene mRNA; actives raise or lower the signal
# Cellular tumor antigen p53 (Homo sapiens), sequence (P04637 whole entry, looked up): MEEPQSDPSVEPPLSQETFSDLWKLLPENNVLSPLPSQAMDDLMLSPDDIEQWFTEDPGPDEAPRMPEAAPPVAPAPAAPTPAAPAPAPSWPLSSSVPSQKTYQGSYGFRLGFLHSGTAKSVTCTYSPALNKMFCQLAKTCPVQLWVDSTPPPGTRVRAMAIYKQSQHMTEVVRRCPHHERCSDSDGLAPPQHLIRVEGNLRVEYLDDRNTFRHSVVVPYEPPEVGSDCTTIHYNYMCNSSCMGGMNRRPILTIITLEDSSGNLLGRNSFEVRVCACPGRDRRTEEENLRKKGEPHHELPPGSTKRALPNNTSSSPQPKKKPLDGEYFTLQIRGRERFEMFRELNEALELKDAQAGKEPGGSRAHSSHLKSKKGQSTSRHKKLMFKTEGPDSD
# Procedure, shortened: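 Endogenous p53 activity read in transiently transfected HepG2 from a cis-element-driven reporter transcript after 24 h exposure. RNA reverse-transcribed, PCR-amplified, fluorescently labelled and sized by capillary electrophoresis; gain or loss fitted against DMSO baseline.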
# [13] = biological target: Cellular tumor antigen p53 (Homo sapiens) (UniProt P04637); experiment: TOX21_p53_BLA_p2_ratio: Tox21 HCT-116 p53 Agonism Beta-lactamase Assay, Ratio, Phase 2 (AID 2283592; active means hit-call score of the fitted dose curve at least 0.9, where 1 is the maximum)
# Procedure, shortened: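 Readout: blue/green (460/530 nm) FRET emission ratio after 2 h CCF4-AM loading at room temperature, excitation 405 nm. HCT116 p53 bla cells, 16 h compound exposure at 37C, 5% CO2; agonist direction fitted against DMSO baseline.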
# [14] = biological target: Hypoxia-inducible factor 1-alpha (Homo sapiens) (UniProt Q16665); experiment: ATG_HIF1a_CIS: Attagene CIS-FACTORIAL HepG2 Assay for human Hypoxia Inducible Factor 1 (HIF1A) (AID 2282951); details: HepG2 Attagene cis-factorial HIF1a reporter transcription; actives raise or lower the signal
# Hypoxia-inducible factor 1-alpha (Homo sapiens), sequence (Q16665 whole entry, looked up): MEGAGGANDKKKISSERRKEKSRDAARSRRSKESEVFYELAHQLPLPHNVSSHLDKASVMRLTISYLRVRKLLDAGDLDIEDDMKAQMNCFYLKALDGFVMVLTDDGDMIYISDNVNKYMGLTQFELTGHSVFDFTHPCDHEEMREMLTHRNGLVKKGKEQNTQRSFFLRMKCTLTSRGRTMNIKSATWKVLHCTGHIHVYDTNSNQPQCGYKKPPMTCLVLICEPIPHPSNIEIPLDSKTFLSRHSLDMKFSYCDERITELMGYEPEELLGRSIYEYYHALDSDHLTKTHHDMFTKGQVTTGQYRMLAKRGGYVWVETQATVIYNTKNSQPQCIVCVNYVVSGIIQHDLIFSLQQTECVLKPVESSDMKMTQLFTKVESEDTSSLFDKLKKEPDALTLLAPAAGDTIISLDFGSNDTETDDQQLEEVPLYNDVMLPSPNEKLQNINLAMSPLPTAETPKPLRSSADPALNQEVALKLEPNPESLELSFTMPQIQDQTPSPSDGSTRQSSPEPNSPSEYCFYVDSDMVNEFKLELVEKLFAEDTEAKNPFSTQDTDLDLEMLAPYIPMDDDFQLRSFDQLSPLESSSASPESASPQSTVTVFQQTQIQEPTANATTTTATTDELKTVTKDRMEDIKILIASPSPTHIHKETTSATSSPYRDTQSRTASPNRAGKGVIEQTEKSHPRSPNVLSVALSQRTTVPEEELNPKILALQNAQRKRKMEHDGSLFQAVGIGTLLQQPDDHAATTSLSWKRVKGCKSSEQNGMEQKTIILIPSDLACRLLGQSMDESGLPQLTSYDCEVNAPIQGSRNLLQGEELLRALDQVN
# Procedure, shortened: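 Cis-element reporter constructs were transiently transfected into HepG2 cells, which were treated for 24 h; reporter RNA was reverse-transcribed, amplified, labelled and resolved by capillary electrophoresis.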
# [15] = biological target: Transcription factor Sp1 (Homo sapiens) (UniProt P08047); experiment: ATG_Sp1_CIS: Attagene CIS-FACTORIAL HepG2 Assay for human Specificity Protein 1 (Sp1) (AID 2282961); details: HepG2 Sp1 cis-reporter transcription, actives raise or lower the signal
# Procedure, shortened: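 Chemicals are dosed onto HepG2 cells transfected with multiple cis-promoter reporter constructs, and after 24 h reporter RNA is reverse-transcribed, PCR-amplified and resolved by capillary electrophoresis for fluorescence quantitation; activity is scored up or down against DMSO.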
# [16] = biological target: Signal transducer and activator of transcription 3 (Homo sapiens) (UniProt P40763); experiment: ATG_STAT3_CIS: Attagene CIS-FACTORIAL HepG2 Assay for human Signal Transducer and Activator of Transcription 3 (STAT3) (AID 2282963); details: HepG2, Attagene cis-factorial STAT3 reporter transcription; actives raise or lower the signal
# Signal transducer and activator of transcription 3 (Homo sapiens), sequence (P40763 whole entry, looked up): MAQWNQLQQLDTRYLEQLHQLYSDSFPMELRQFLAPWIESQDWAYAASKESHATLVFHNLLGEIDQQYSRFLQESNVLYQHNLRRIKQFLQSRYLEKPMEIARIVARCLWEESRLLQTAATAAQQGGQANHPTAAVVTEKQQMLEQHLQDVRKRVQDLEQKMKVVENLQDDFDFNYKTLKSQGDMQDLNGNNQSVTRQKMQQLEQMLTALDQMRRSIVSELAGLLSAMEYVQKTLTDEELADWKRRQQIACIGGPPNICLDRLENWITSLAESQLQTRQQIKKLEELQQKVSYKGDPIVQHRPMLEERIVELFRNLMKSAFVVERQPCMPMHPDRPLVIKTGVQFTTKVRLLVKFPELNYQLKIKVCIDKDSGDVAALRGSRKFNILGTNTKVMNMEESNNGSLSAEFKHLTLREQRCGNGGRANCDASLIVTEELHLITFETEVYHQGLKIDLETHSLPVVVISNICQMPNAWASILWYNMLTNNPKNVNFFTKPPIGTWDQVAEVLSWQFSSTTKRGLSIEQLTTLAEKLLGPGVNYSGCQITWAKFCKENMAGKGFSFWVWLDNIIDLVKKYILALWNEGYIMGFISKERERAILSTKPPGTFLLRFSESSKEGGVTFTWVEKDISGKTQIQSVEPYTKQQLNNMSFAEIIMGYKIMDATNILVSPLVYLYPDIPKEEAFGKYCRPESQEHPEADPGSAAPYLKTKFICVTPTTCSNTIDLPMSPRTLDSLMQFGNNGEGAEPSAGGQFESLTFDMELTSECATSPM
# Procedure, shortened: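 Cis-factorial format: endogenous transcription factors in HepG2 drive transfected reporter units. After 24 h treatment, reporter RNA was reverse-transcribed, amplified, FAM-labelled and HpaI-digested before CE analysis; activity scored in both directions against DMSO.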
# [17] = ATG_TAL_CIS: Attagene CIS-FACTORIAL HepG2 Assay for human TAL Basal Promoter (AID 2282966); details: HepG2 Attagene cis-factorial TAL promoter reporter; actives raise or lower the signal;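 further: background control endpoint measuring basal TAL promoter reporter mRNA not a specific factor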
# Procedure, shortened: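 HepG2, transient MRTU transfection, 24 h compound exposure; RNA → oligo(dT) RT → PCR → 6-FAM primer extension → HpaI digest → CE fluorescence. Bidirectional curve fit vs DMSO. Background-control readout.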
# [18] = biological target: Transcriptional activator Myb (Homo sapiens) (UniProt P10242); experiment: ATG_Myb_CIS: Attagene CIS-FACTORIAL HepG2 Assay for human Myeloblastosis (Myb) Proto-Oncogene Transcription Factor (AID 2282986); details: HepG2 Attagene CIS-FACTORIAL Myb reporter transcription; actives raise or lower the signal
# Transcriptional activator Myb (Homo sapiens), sequence (P10242 whole entry, looked up): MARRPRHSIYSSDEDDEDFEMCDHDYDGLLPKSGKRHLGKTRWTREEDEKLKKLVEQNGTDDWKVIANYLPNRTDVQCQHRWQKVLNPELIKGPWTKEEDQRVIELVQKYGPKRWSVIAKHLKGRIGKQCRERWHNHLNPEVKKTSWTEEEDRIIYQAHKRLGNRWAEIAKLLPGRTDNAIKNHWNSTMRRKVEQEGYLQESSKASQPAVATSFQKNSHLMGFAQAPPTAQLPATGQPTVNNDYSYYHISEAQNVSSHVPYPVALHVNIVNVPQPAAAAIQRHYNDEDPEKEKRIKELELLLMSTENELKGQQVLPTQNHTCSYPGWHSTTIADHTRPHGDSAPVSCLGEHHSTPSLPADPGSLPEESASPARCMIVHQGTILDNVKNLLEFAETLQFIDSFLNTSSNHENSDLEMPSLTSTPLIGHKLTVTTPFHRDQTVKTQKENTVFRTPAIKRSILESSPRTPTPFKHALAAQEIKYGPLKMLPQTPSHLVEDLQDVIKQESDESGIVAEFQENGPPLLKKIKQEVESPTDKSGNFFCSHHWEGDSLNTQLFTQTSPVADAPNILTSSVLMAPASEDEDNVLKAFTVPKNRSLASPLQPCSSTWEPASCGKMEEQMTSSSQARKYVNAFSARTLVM
# Procedure, shortened: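 Using HepG2 liver cells bearing transiently transfected cis-promoter reporter constructs, the assay measures induction or loss of reporter mRNA after 24 hours of dosing. Detection used fluorescently labeled RT-PCR products separated by capillary electrophoresis.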
# [19] = ATG_Sox_CIS: Attagene CIS-FACTORIAL HepG2 Assay for human SRY-box transcription factor (SOX) (AID 2282960); details: HepG2 Attagene cis-factorial SOX reporter, mRNA; actives raise or lower the signal
# Procedure, shortened: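 Fluorescence-labelled cDNA fragments from reporter transcripts, sized by CE, give the signal. Cells: HepG2, transiently transfected with cis-regulated reporter units. Exposure 24 h; DMSO negative control; bidirectional curve fitting.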
Compound,outcome [1],outcome [2],outcome [3],outcome [4],outcome [5],outcome [6],outcome [7],outcome [8],outcome [9],outcome [10],outcome [11],outcome [12],outcome [13],outcome [14],outcome [15],outcome [16],outcome [17],outcome [18],outcome [19],AC50 [11]
CNC[C@H](O)[C@@H](O)[C@H](O)[C@H](O)CO,inactive,inactive,inactive,inactive,inactive,inactive,inactive,inactive,inactive,inactive,inactive,inactive,inactive,–,–,–,–,–,–,–
CCCCCCC(O)CCCCCCCCCCC(=O)OC (centres undefined),inactive,inactive,inactive,inactive,–,inactive,inactive,inactive,inactive,inactive,inactive,inactive,inactive,inactive,inactive,inactive,inactive,inactive,–,–
O=C1NC(=O)C2CC=CCC12 (centres undefined),inactive,–,inactive,inactive,inactive,inactive,inactive,inactive,inactive,inactive,inactive,inactive,inactive,inactive,–,inactive,inactive,inactive,–,–
CC/C=C\CC1=C(C)CCC1=O,inactive,inactive,inactive,inactive,inactive,inactive,–,–,inactive,inactive,–,inactive,inactive,inactive,–,inactive,–,inactive,inactive,35.9 µM (active)
CN(C)CCC(c1ccc(Cl)cc1)c1ccccn1 (centres undefined),inactive,inactive,inactive,–,inactive,–,inactive,inactive,inactive,–,inactive,inactive,–,–,–,inactive,inactive,inactive,inactive,–
